What all share (test): NCI-60 one-dose screen, 48 h (100 = growth as untreated, 0 = no growth, -100 = all killed)
Common to all, as to conditions: 10 µM unless noted

For experiment [1], the system named is HCT-15 colon.
Experiment [2] relates to HT29 colon.
For experiment [3], the system named is SNB-75 CNS.
Experiment [4] concerns SNB-19 CNS.
The test system of experiment [5] is U251 CNS.
Experiment [6] deals with PC-3 prostate.
Experiment [7] has as its system SK-MEL-5 melanoma.
In experiment [8] the test system is UACC-62 melanoma.
Experiment [9] concerns LOX IMVI melanoma.
Experiment [10] deals with SK-MEL-28 melanoma.
The subject of experiment [11] is SK-MEL-2 melanoma.
For experiment [12], the system named is EKVX NSCLC.
The test system of experiment [13] is SN12C renal.
The subject of experiment [14] is UO-31 renal.
Experiment [15] concerns TK-10 renal.
Experiment [16] deals with ACHN renal.
The test system of experiment [17] is CAKI-1 renal.
Experiment [18] concerns A498 renal.
Experiment [19] relates to CCRF-CEM leukemia.
The subject of experiment [20] is MOLT-4 leukemia.

About 83,000 compounds went through this panel and 20% of them were active in at least one assay; those are over-represented in the sample as a whole.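 Negative percent growth values reflect cell death: -40 means 40% of the cells present at the start died, and -100 means all died.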 Values without a mark were called inactive. Activity calls are given as the source filed them. Rule for the calls: active = growth percent below 10; inactive = the rest.

For `CN(C)CCCn1c2nc(=O)[nH]c(=O)c-2nc2cc(Cl)c(Cl)cc21`, the growth was 87% in [1]; 20.9% in experiment [2]; 99.9% in experiment [3]; 100% in [4]; 55.2% in [5]; 60.2% in [6]. The growth is 78.3% in experiment [7]; 97.9% in [8]; 41.2% in experiment [9]; 106% in experiment [10]; 112% in experiment [11]; 103% in experiment [12]. The growth in experiment [13] is 70.5%; in experiment [14] it was 80.9%; in [15] it was 80.5%; in experiment [16], 87.8%; in experiment [17], 79%; in [18], 92.1%. The growth in experiment [19] is 45.6%; in experiment [20], 64.8%.
For `COc1ccc(/C(C)=C(\c2ccc(OCCN3CCCCCC3)cc2)c2ccc(OC(=O)C3CCCCC3)cc2)cc1`, the growth is -76.7% (active) in experiment [1]; -71% (active) in experiment [2]; -11.1% (active) in experiment [3]; 3.58% (active) in [4]; -84.9% (active) in [5]; -49.8% (active) in experiment [6]. Moreover, the growth is -99.7% (active) in experiment [7]; -73.7% (active) in experiment [8]; -93.5% (active) in [9]; -84.5% (active) in experiment [10]; -78.3% (active) in experiment [11]; -25.3% (active) in [12]. The growth was -87.2% (active) in experiment [13]; -96.9% (active) in [14]; -79.2% (active) in [15]; -88.5% (active) in experiment [16]; -34.4% (active) in experiment [17]; -3.54% (active) in [18]. The growth in experiment [20] is -13.7% (active).
`O=C1CCCCN1CCCCC#Cc1cccc(C#Cc2cccnc2)c1`: the growth in experiment [1] was 44.7%; in experiment [2], 86.5%; in experiment [3], 79.5%; in [4] it was 78.3%; in experiment [5], 72.4%; in [6], 61.5%. Further, the growth in experiment [7] was 62.6%; in [8] it was 36.3%; in experiment [9], 95.8%; in [10] it was 107%; in experiment [11] it was 96.4%; in [12], 93.9%. Also, the growth in experiment [13] is 90.3%; in [14], 59.1%; in [15], 229%; in experiment [16], 101%; in experiment [17], 84.4%; in experiment [18], 84.3%. For the same compound, the growth in [20] was -49.9% (active).
`Cc1cc2nc(C(Cl)Cl)nc(-c3ccc(Cl)cc3)n2n1`: the growth in [1] was -20.4% (active); in experiment [2], 2.12% (active); in experiment [3], -22.7% (active); in [4] it was 12.6%; in experiment [5] it was 4.15% (active); in experiment [6], 16.1%. The growth in experiment [7] was 41.2%; in [8], 48.5%; in experiment [9], 48.4%; in experiment [10], 18.5%; in experiment [11], 49.2%; in [12], -14% (active). Moreover, the growth in experiment [13] was 36.5%; in [14] it was -8.79% (active); in experiment [15], 4.92% (active); in experiment [16] it was -41.7% (active); in experiment [17], -38% (active); in [18], -16.9% (active). Also, in experiment [20], the growth is 21.6%.
Turning to `O=C(N=Nc1c(O)[nH]c2ccccc12)Nc1ccc(Br)cc1`, the growth is 77% in experiment [1]; 97.6% in experiment [2]; 105% in experiment [3]; 96.5% in [4]; 101% in experiment [5]; 91.9% in experiment [6]. Also, the growth is 81.9% in experiment [7]; 79.3% in experiment [8]; 78% in [9]; 89.3% in experiment [10]; 93.5% in experiment [11]; 86.6% in experiment [12]. For the same compound, the growth was 99.3% in experiment [13]; 66.8% in experiment [14]; 90% in experiment [15]; 83.7% in experiment [16]; 76.3% in experiment [17]; 72% in experiment [18]. Further, the growth in [20] was 90.2%.
`CCOC(=O)c1cnn(-c2ccc(S(N)(=O)=O)cc2)c1N`: the growth was 108% in [1]; 102% in experiment [2]; 78.1% in experiment [3]; 100% in experiment [4]; 103% in experiment [5]; 103% in experiment [6]. Moreover, the growth was 113% in experiment [7]; 97.5% in experiment [8]; 96.9% in experiment [9]; 106% in experiment [10]; 93.6% in experiment [11]; 101% in experiment [12]. Moreover, the growth is 98% in [13]; 64.8% in experiment [14]; 99.6% in experiment [15]; 116% in [16]; 150% in [17]; 70.4% in experiment [18]. In experiment [20], the growth is 100%.
As for `C=C1CC[C@@H]2[C@](C)(COC(C)=O)[C@H](OC(C)=O)CC[C@@]2(C)[C@@H]1CC(Nc1ccc(S(=O)(=O)Nc2nccs2)cc1)C1=CCOC1=O` (some centres undefined), the growth in experiment [1] is -39.2% (active); in experiment [2], -42.7% (active); in experiment [3], 28.3%; in experiment [4], 49.1%; in experiment [5], 4.21% (active); in [6], 21.8%. For the same compound, the growth in [7] was 31.4%; in experiment [8] it was 21.2%; in experiment [9] it was -88.3% (active); in experiment [10], -16.3% (active); in experiment [11], 28.4%; in experiment [12] it was 73.4%. The growth in experiment [13] was 15.6%; in experiment [14], 13.5%; in experiment [15] it was 55%; in experiment [16], -46.6% (active); in experiment [17], 55.9%; in experiment [18], 85%. For the same compound, the growth in experiment [20] was -4.45% (active).

The record behind these values is PubChem BioAssay (NCI).
